Results: PubChem BioAssay (Tox21)
Values joined by “and” are separate entries in the source; they are usually repeats but may differ in a detail not shown here. Equal values may be shown once. Results filed as inconclusive are left out. A call without a number means that no potency is given here. Some compounds were tested as several samples or in several runs, with calls that do not always agree. Active and inactive are the calls of the source. Unless noted, the call rests on the fitted dose curve; in most records, active means well fitted curve in the direction sought with a large enough effect in the repeat runs; inconclusive means weak or mixed curves; inactive means no such curve, though single readings can be large; an effect the other way counts as inactive or inconclusive.

Tests used:
[1] = qHTS assay to identify small molecule agonists of H2AX (AID 1224845; active means well fitted activation curve with a large enough effect in the signal ratio in the repeat runs, not every such curve was filed as active; the % refers to the signal ratio; further: potency means the concentration at half of the fitted maximal effect)
Summary of the method: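 Wild-type CHO-K1 cells, plated overnight, exposed 3hr at 37C to 15 concentrations (0.76% DMSO final). Lysed, then HTRF anti-pH2AX (S139) cryptate and anti-H2AX-d2 antibodies, 24 hr room temperature; 665/620 nm emission read.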

[2] = qHTS assay to identify small molecule agonists of the hypoxia (HIF-1) signaling pathway (AID 1224846; active means well fitted activation curve with a large enough effect in the signal ratio in the repeat runs, not every such curve was filed as active; the % refers to the signal ratio)
Summary of the method: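 Reporter induction in HRE-bla ME-180 cells is taken as agonism: cells sit 5 hrs after plating, receive compounds or DMSO only, incubate 17 hrs at 37C under 5% CO2, and are loaded with CCF4-AM for beta-lactamase FRET measurement.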

[3] = qHTS assay to identify small molecule agonists of H2AX - cell viability counter screen (AID 1224847; calls by dose curve; further: top concentration of the series differs between compounds; nearly all actives have a fitted effect of over 30% in size)
Summary of the method: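 For this counter screen, overnight-attached CHO-K1 cells received test compounds (15 concentrations, 0.76% DMSO final); 3 hr later at 37C, CellTiter-Glo reagent was added and luminescence recorded after 30 min at room temperature.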

[4] = qHTS RealTime-Glo MT Cell Viability Assay in HepG2 cells - 24 hour (AID 1224867); further: nearly all actives have a fitted effect of over 50% in size
Summary of the method: (§1)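 HepG2 cells (600/well) were dispensed with RealTime-Glo reagents, incubated 5 h at 37 °C, then treated with compounds in DMSO for up to 40 h. Nonlytic NanoLuc luminescence reflecting viable cells was read at each stated time point.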

[5] = qHTS RealTime-Glo MT Cell Viability Assay in HEK293 cells - 32 hour (AID 1224868); further: nearly all actives have a fitted effect of over 50% in size; further: potency means the concentration at half of the fitted maximal effect
Summary of the method: (§2)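 HEK293 cells seeded with NanoLuc/prosubstrate reagent, rested 5 h at 37 C, then dosed and kept at 37 C up to 40 h. Nonlytic real-time luminescence from viable cells read at 0, 8, 16, 24, 32 and 40 h.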

[6] = A CellTox Green Cytotoxicity Assay to monitor cytotoxicity in HEK293 cells - 0 hour (AID 1224869); further: nearly all actives have a fitted effect of over 50% in size; further: potency means the concentration at half of the fitted maximal effect
Summary of the method: (§3)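 Tox21 screen in HEK293: membrane-impermeant cyanine dye fluoresces on binding dead-cell DNA; compound pinned 5 h post-seeding, plates held at 37 C, signal read repeatedly through 40 h.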

[7] = qHTS RealTime-Glo MT Cell Viability Assay in HepG2 cells - 40 hour (AID 1224870); further: nearly all actives have a fitted effect of over 50% in size
Summary of the method: (§4)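 HepG2 cells (600/well) mixed with RealTime-Glo MT reagent, settled 5 h at 37 C/5% CO2 before compound addition. Nonlytic NanoLuc luminescence from viable-cell prosubstrate reduction read repeatedly during 40 h treatment at 37 C.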

[8] = qHTS RealTime-Glo MT Cell Viability Assay in HEK293 cells - 16 hour (AID 1224872); further: nearly all actives have a fitted effect of over 50% in size; further: potency means the concentration at half of the fitted maximal effect
Summary of the method: as §2

[9] = qHTS RealTime-Glo MT Cell Viability Assay in HepG2 cells - 8 hour (AID 1224873); further: nearly all actives have a fitted effect of over 55% in size
Summary of the method: as §4

[10] = qHTS RealTime-Glo MT Cell Viability Assay in HEK293 cells - 40 hour (AID 1224874); settings: RealTime-Glo luminescence; max response: stronger effect = lower value; further: nearly all actives have a fitted effect of over 50% in size; further: potency means the concentration at half of the fitted maximal effect
Summary of the method: (§5)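 HEK293 + NanoLuc + prosubstrate, 600 cells/well; 5 h, 37 C/5% CO2; compound 23 nL in DMSO by pintool; 37 C; luminescence read at 0, 8, 16, 24, 32 and 40 h time points.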

[11] = A CellTox Green Cytotoxicity Assay to monitor cytotoxicity in HEK293 cells - 24 hour (AID 1224875); further: series mostly up to about 77 µM; nearly all actives have a fitted effect of over 45% in size
Summary of the method: as §3

[12] = qHTS RealTime-Glo MT Cell Viability Assay in HepG2 cells - 32 hour (AID 1224877); further: nearly all actives have a fitted effect of over 55% in size
Summary of the method: as §1

[13] = qHTS RealTime-Glo MT Cell Viability Assay in HEK293 cells - 0 hour (AID 1224880); further: top concentration of the series differs between compounds; nearly all actives have a fitted effect of over 45% in size
Summary of the method: as §5

[14] = A CellTox Green Cytotoxicity Assay to monitor cytotoxicity in HEK293 cells - 32 hour (AID 1224881); further: nearly all actives have a fitted effect of over 40% in size; further: potency means the concentration at half of the fitted maximal effect
Summary of the method: as §3

[15] = A CellTox Green Cytotoxicity Assay to monitor cytotoxicity in HEK293 cells - 40 hour (AID 1224871); further: nearly all actives have a fitted effect of over 45% in size; further: potency means the concentration at half of the fitted maximal effect
Summary of the method: as §3

[16] = A CellTox Green Cytotoxicity Assay to monitor cytotoxicity in HepG2 cells - 40 hour (AID 1224879); further: nearly all actives have a fitted effect of over 40% in size; further: potency means the concentration at half of the fitted maximal effect
Summary of the method: (§6)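 Measurements at 0, 8, 16, 24, 32 and 40 h of treatment captured CellTox Green fluorescence in HepG2 cells that had been co-plated with reagent and preincubated 5 h at 37 C/5% CO2.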

[17] = A CellTox Green Cytotoxicity Assay to monitor cytotoxicity in HepG2 cells - 16 hour (AID 1224876); further: nearly all actives have a fitted effect of over 45% in size; further: potency means the concentration at half of the fitted maximal effect
Summary of the method: as §6

[18] = A CellTox Green Cytotoxicity Assay to monitor cytotoxicity in HepG2 cells - 24 hour (AID 1224878); further: nearly all actives have a fitted effect of over 45% in size; further: potency means the concentration at half of the fitted maximal effect
Summary of the method: as §6

Compound: C/C=C/c1ccc(O)c(OC)c1
- Potency [1]: inactive
- outcome [2]: inactive
- Potency [3]: inactive
- outcome [4]: inactive
- Potency [5]: inactive
- Potency [6]: inactive
- outcome [7]: inactive
- Potency [8]: inactive
- outcome [9]: inactive
- max response [10]: -5.09% (inactive) and 1.37% (inactive) and 1.68% (inactive)
- Potency [11]: inactive
- outcome [12]: inactive
- Potency [13]: inactive
- Potency [14]: inactive

Compound: CCCCCCCCCCCCCCCCCC(=O)OCC(O)CO (centres undefined)
- Potency [1]: inactive
- outcome [2]: inactive
- Potency [3]: inactive
- outcome [4]: inactive
- Potency [5]: inactive
- Potency [6]: inactive
- outcome [7]: inactive
- Potency [15]: inactive
- Potency [8]: inactive
- outcome [9]: inactive
- max response [10]: 10.4% (inactive) and 6.82% (inactive) and 1.48% (inactive)
- Potency [11]: inactive
- outcome [12]: inactive
- Potency [16]: inactive
- Potency [13]: inactive
- Potency [14]: inactive

Compound: Cc1c(N(C)CS(=O)(=O)O)c(=O)n(-c2ccccc2)n1C
- Potency [1]: inactive
- outcome [2]: inactive
- Potency [3]: inactive
- outcome [4]: inactive
- Potency [5]: inactive
- Potency [6]: inactive
- outcome [7]: inactive
- Potency [8]: inactive
- outcome [9]: inactive
- max response [10]: -0.4% (inactive) and 7.69% (inactive)
- Potency [11]: inactive
- Potency [17]: inactive
- outcome [12]: inactive
- Potency [18]: inactive
- Potency [13]: inactive
- Potency [14]: inactive

Compound: COc1ccccc1NC(=O)CC(C)=O
- Potency [1]: inactive
- outcome [2]: inactive
- Potency [3]: inactive
- outcome [4]: inactive
- Potency [5]: inactive
- Potency [6]: inactive
- outcome [7]: inactive
- Potency [8]: inactive
- outcome [9]: inactive
- max response [10]: -0.191% (inactive) and 6.19% (inactive)
- Potency [11]: inactive
- outcome [12]: inactive
- Potency [18]: inactive
- Potency [13]: inactive
- Potency [14]: inactive

Compound: C=CC(=O)NC(C)(C)CS(=O)(=O)O
- Potency [1]: inactive
- outcome [2]: inactive
- Potency [3]: inactive
- outcome [4]: inactive
- Potency [5]: inactive
- Potency [6]: inactive and 43.6 µM (active)
- outcome [7]: inactive
- Potency [15]: inactive and 43.6 µM (active)
- Potency [8]: inactive
- outcome [9]: inactive
- max response [10]: -2.52% (inactive) and 4.35% (inactive) and 4.55% (inactive)
- Potency [17]: inactive and 24.5 µM (active)
- outcome [12]: inactive
- Potency [18]: inactive and 24.5 µM (active)
- Potency [16]: inactive and 43.6 µM (active)
- Potency [13]: inactive
- Potency [14]: inactive and 43.6 µM (active)

Compound: NCCNc1cccc2ccccc12
- Potency [1]: inactive
- outcome [2]: inactive
- Potency [3]: inactive
- outcome [4]: inactive
- Potency [5]: 54.9 µM (active) and 53.6 µM (active) and inactive
- Potency [6]: inactive
- outcome [7]: inactive
- Potency [8]: 54.9 µM (active) and 47.8 µM (active) and inactive
- outcome [9]: inactive
- Potency [10]: 54.9 µM (active) and 53.6 µM (active)
- max response [10]: 0.781% (inactive)
- Potency [11]: inactive
- outcome [12]: inactive
- Potency [16]: 53.6 µM (active) and inactive
- Potency [14]: inactive

Compound: COc1ccc(O)cc1
- Potency [1]: 86.5 µM (active) and 89.8 µM (active) and 49.2 µM (active)
- outcome [2]: inactive
- Potency [3]: inactive
- Potency [5]: inactive
- Potency [6]: inactive
- outcome [7]: inactive
- Potency [15]: inactive
- Potency [8]: inactive
- outcome [9]: inactive
- max response [10]: -25.5% (inactive) and -26.5% (inactive) and -24.7% (inactive)
- Potency [11]: inactive
- Potency [17]: inactive
- outcome [12]: inactive
- Potency [13]: inactive
- Potency [14]: inactive

Compound: N[C@@H](Cc1c[nH]c2ccccc12)C(=O)O
- Potency [1]: inactive
- outcome [2]: inactive
- Potency [3]: inactive
- outcome [4]: inactive
- Potency [5]: inactive
- Potency [6]: inactive
- outcome [7]: inactive
- Potency [8]: inactive
- outcome [9]: inactive
- max response [10]: 11.5% (inactive)
- Potency [11]: inactive
- Potency [17]: inactive
- outcome [12]: inactive
- Potency [18]: inactive
- Potency [13]: inactive
- Potency [14]: inactive

Compound: COc1cc(O)c(C(=O)c2ccccc2)cc1S(=O)(=O)O
- Potency [1]: inactive
- outcome [2]: inactive
- Potency [3]: inactive
- outcome [4]: inactive
- Potency [5]: inactive
- Potency [6]: inactive
- outcome [7]: inactive
- Potency [8]: inactive
- outcome [9]: inactive
- max response [10]: 0.237% (inactive) and 12.7% (inactive) and -17.6% (inactive)
- Potency [11]: inactive
- outcome [12]: inactive
- Potency [16]: inactive
- Potency [13]: inactive
- Potency [14]: inactive

Compound: NC(=O)c1ccc([N+](=O)[O-])cc1Cl
- Potency [1]: inactive
- outcome [2]: inactive
- Potency [3]: inactive
- Potency [5]: inactive
- Potency [6]: inactive
- outcome [7]: inactive
- Potency [15]: inactive
- Potency [8]: inactive
- outcome [9]: inactive
- max response [10]: -1.29% (inactive) and 1.15% (inactive)
- Potency [11]: inactive
- Potency [17]: inactive
- outcome [12]: inactive
- Potency [13]: inactive
- Potency [14]: inactive

Compound: Nc1cccc(N)c1
- Potency [1]: inactive
- outcome [2]: inactive
- Potency [3]: inactive
- Potency [5]: inactive
- Potency [6]: inactive
- outcome [7]: inactive
- Potency [15]: inactive
- Potency [8]: inactive
- outcome [9]: inactive
- max response [10]: 6.95% (inactive) and 5.34% (inactive) and 0.651% (inactive)
- Potency [11]: inactive
- outcome [12]: inactive
- Potency [13]: inactive
- Potency [14]: inactive

Compound: CC(C)(C)CC(C)(C)c1ccc(O)c(-n2nc3ccccc3n2)c1
- Potency [1]: inactive
- outcome [2]: inactive
- Potency [3]: inactive
- Potency [5]: 49.7 µM (active) and inactive
- Potency [6]: inactive
- outcome [7]: inactive
- Potency [8]: 44.3 µM (active) and inactive
- outcome [9]: inactive
- Potency [10]: 49.7 µM (active)
- max response [10]: -13.8% (inactive) and -3.1% (inactive)
- Potency [11]: inactive
- outcome [12]: inactive
- Potency [13]: inactive
- Potency [14]: inactive

Compound: NC(N)=NC(N)=NCCc1ccccc1
- Potency [1]: inactive
- outcome [2]: inactive
- Potency [3]: inactive
- outcome [4]: inactive
- Potency [5]: inactive
- Potency [6]: inactive
- outcome [7]: inactive
- Potency [15]: inactive
- Potency [8]: inactive
- outcome [9]: inactive
- Potency [10]: 6.16 µM (active)
- Potency [11]: inactive
- outcome [12]: inactive
- Potency [13]: inactive
- Potency [14]: inactive

Compound: N[C@@H](Cc1c[nH]c2ccc(O)cc12)C(=O)O
- Potency [1]: inactive
- outcome [2]: inactive
- Potency [3]: inactive
- Potency [5]: inactive
- Potency [6]: inactive
- outcome [7]: inactive
- Potency [15]: inactive
- Potency [8]: inactive
- outcome [9]: inactive
- max response [10]: 3.87% (inactive) and 1.98% (inactive)
- Potency [11]: inactive
- Potency [17]: inactive
- outcome [12]: inactive
- Potency [18]: inactive
- Potency [16]: inactive
- Potency [13]: inactive
- Potency [14]: inactive
